Data on 15 molecules can be found in PubChem BioAssay (Tox21).

Values joined by “and” are separate entries in the source; they are usually repeats but may differ in a detail not shown here. Identical values can stand only once. Results filed as inconclusive are left out. Where a structure was tested more than once in an assay, its records may differ in their call. Active and inactive are the calls of the source. Unless noted, the call rests on the fitted dose curve; in most records, active means well fitted curve in the direction sought with a large enough effect in the repeat runs; inconclusive means weak or mixed curves; inactive means no such curve, though single readings can be large; an effect the other way counts as inactive or inconclusive.

Assay [1] in a line: qHTS assay to identify aromatase inhibitors - cell viability counter screen (AID 743084).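 Further: cells stimulated with testosterone during compound exposure; nearly all actives have a fitted effect of over 55% in size.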 Further: potency means the concentration at half of the fitted maximal effect. Background: In qHTS, concentration-response curves come from the screen itself.
Assay [2] can be described thus: qHTS assay to identify small molecule that activate the aryl hydrocarbon receptor (AhR) signaling pathway - cell viability counter screen (AID 743086).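 Further: HepG2 liver cells carrying the AhR DRE luciferase reporter; series mostly up to about 70 µM; nearly all actives have a fitted effect of over 45% in size.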 The procedure, abridged:
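HepG2-AhR-luc (HG2L7.5c1) cells, 4000/well, treated 24 h at 37 C with compound; viability measured as CellTiter-Fluor fluorescence after 30 min in the same wells as the luciferase read.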

Assay [3] concerns the target Peroxisome proliferator-activated receptor gamma (Homo sapiens) (UniProt P37231). Put plainly: qHTS assay to identify small molecule agonists of the peroxisome proliferator-activated receptor gamma (PPARg) signaling pathway (AID 743094; active means well fitted activation curve with a large enough effect in the signal ratio in the repeat runs, not every such curve was filed as active; the % refers to the signal ratio). The method, boiled down:
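Reporter activation was scored by fluorescence of cleaved LiveBLAzer B/G substrate (1 h, room temperature) in PPARg-bla HEK293H cells previously treated 17 h at 37C with DMSO-dissolved compounds.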

For assay [4] the target is unchanged. Nature of the assay: qHTS assay to identify small molecule antagonists of the peroxisome proliferator-activated receptor gamma (PPARg) signaling pathway (AID 743191; calls by dose curve; further: nearly all actives have a fitted effect of over 30% in size; further: potency means the concentration at half of the fitted maximal effect). The procedure, abridged: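 GeneBLAzer PPARg UAS-bla HEK293H cells, 5 h post-plating, exposed to compounds 17 h at 37C. LiveBLAzer B/G FRET substrate added for 1 h at room temperature; beta-lactamase reporter read by fluorescence intensity.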

Assay [5] can be described thus: qHTS assay to identify small molecule antagonists of the peroxisome proliferator-activated receptor gamma (PPARg) signaling pathway - cell viability counter screen (AID 743194). Further: nearly all actives have a fitted effect of over 55% in size. Further: potency means the concentration at half of the fitted maximal effect. Particulars: Potency: co-treated with 50 nM rosiglitazone unless noted. The procedure, abridged: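 Cytotoxicity counter screen in PPARg-bla HEK293H cells, same wells as reporter assay. Compounds plus 50 nM rosiglitazone (final) for 17 h at 37 C, then viability read by CellTiter-Glo luminescence.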

Assay [6] is described as follows: qHTS assay for small molecule agonists of the antioxidant response element (ARE) signaling pathway - cell viability counter screen (AID 743203; calls by dose curve; further: nearly all actives have a fitted effect of over 55% in size; further: potency means the concentration at half of the fitted maximal effect). The method, boiled down: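 Viability counter screen: stably transfected ARE-bla HepG2 line, 16 hrs compound exposure at 37C/5% CO2, ATP-based CellTiter-Glo luminescence measured in the reporter wells.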
Assay [7] is described as follows: qHTS assay for small molecule activators of the heat shock response signaling pathway - cell viability counter screen (AID 743209). Further: nearly all actives have a fitted effect of over 50% in size. Further: potency means the concentration at half of the fitted maximal effect. The procedure, abridged: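 Viability of HSE-bla HeLa cells is measured with CellTiter-Glo in the wells already used for the reporter read. Compound exposure lasts 5 h at 37 C, and luminescence is read after 30 min at room temperature.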

The nature of assay [8]: qHTS assay for small molecule activators of the heat shock response signaling pathway (AID 743210; active means well fitted activation curve with a large enough effect in the signal ratio in the repeat runs, with a control signal flat, not every such curve was filed as active; the % refers to the signal ratio; further: potency means the concentration at half of the fitted maximal effect; on activation: series mostly up to about 63 µM). The procedure, abridged: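 Beta-lactamase reporter read-out: FRET substrate fluorescence after 2.5 h at RT, following 5 h compound treatment at 37 C of HeLa cells carrying HSE-driven bla reporter; quantitative HTS format.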
Assay [9] is described as follows: qHTS assay to identify small molecule agonists of the peroxisome proliferator-activated receptor delta (PPARd) signaling pathway - cell viability counter screen (AID 743211). Further: nearly all actives have a fitted effect of over 55% in size. Further: potency means the concentration at half of the fitted maximal effect. The method, boiled down: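 Viability was measured as CellTiter-Glo luminescence (30 min, room temperature) in the same wells as the beta-lactamase readout. GeneBLAzer PPARd UAS-bla HEK293H cells received compound after 5 h plating and were incubated 17 h at 37 C.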

Assay [10] has as its target Peroxisome proliferator-activated receptor delta (Homo sapiens) (UniProt Q03181). Nature of the assay: qHTS assay to identify small molecule agonists of the peroxisome proliferator-activated receptor delta (PPARd) signaling pathway (AID 743212; calls by dose curve). The method, boiled down: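 Read-out: beta-lactamase FRET fluorescence after 2 h room-temperature incubation with LiveBLAzer B/G substrate. Cells were HEK293H carrying a UAS-bla reporter for PPARd, treated at 37 C with DMSO-dissolved compounds.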

A short description of assay [11]: qHTS assay to identify small molecule antagonists of the peroxisome proliferator-activated receptor delta (PPARd) signaling pathway - cell viability counter screen (AID 743213). Further: nearly all actives have a fitted effect of over 50% in size. Further: potency means the concentration at half of the fitted maximal effect. The method, boiled down: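 In this counter screen, HEK293H cells carrying a UAS-beta-lactamase reporter are co-treated with test compounds and 300 nM L165041 (final) for 17 h at 37 C; cell viability is quantified by CellTiter-Glo luminescence.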

Assay [12] concerns the target Peroxisome proliferator-activated receptor delta (Homo sapiens) (UniProt Q03181). Put plainly: qHTS assay to identify small molecule antagonists of the peroxisome proliferator-activated receptor delta (PPARd) signaling pathway (AID 743215; active means well fitted inhibition curve with a large enough effect in the signal ratio in the repeat runs, not every such curve was filed as active; the % refers to the signal ratio;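 further: cells stimulated with agonist L165041 at 300 nM final during compound exposure; series mostly up to about 62 µM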). The method, boiled down:
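Plated HEK293H PPARd-bla cells rested 5 h at 37 C and 5% CO2. Compound, then agonist L165041 at 300 nM final, was added; 17 h at 37 C followed. Substrate loading, 2 h room temperature, fluorescence measured.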

Assay [13] can be described thus: qHTS assay to identify small molecule antagonists of the farnesoid-X-receptor (FXR) signaling pathway - cell viability counter screen (AID 743221; active means well fitted cell-killing curve with a large enough effect in the repeat runs, not every such curve was filed as active; further: nearly all actives have a fitted effect of over 50% in size). The method, boiled down:
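Cytotoxicity counter screen run in the FXR-bla reporter wells: HEK 293T cells exposed to compound with 50 uM (final) chenodeoxycholic acid for 16 h, 37 C, then viability measured by CellTiter-Glo luminescence after 30 min, room temperature.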

Assay [14] has as its target Vitamin D3 receptor (Homo sapiens) (UniProt P11473). Nature of the assay: qHTS assay to identify small molecule agonists of the vitamin D receptor (VDR) signaling pathway (AID 743222; calls by dose curve). The procedure, abridged:
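Fluorescence from cleaved LiveBLAzer B/G FRET substrate served as readout. VDR-bla cells had been treated 16 h at 37C with test compounds in DMSO, following a 4 h settling period, and substrate was loaded for 2 h at RT.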

The target is the same in assay [15]. Put plainly: qHTS assay to identify small molecule antagonists of the vitamin D receptor (VDR) signaling pathway (AID 743223; active means well fitted inhibition curve with a large enough effect in the signal ratio in the repeat runs, not every such curve was filed as active; the % refers to the signal ratio). The procedure, abridged:
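Antagonist mode: compound added to VDR-bla cells alongside agonist 1alpha,25-dihydroxyvitamin D3 (3 nM final), incubation 16 h at 37C. Read-out is LiveBLAzer FRET fluorescence, 2 h at room temperature.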

The target of assay [16] is Aryl hydrocarbon receptor (Homo sapiens) (UniProt P35869). Nature of the assay: qHTS assay to identify small molecule that activate the aryl hydrocarbon receptor (AhR) signaling pathway (AID 743085). Further: nearly all actives have a fitted effect of over 15% in size. Further: potency means the concentration at half of the fitted maximal effect.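 On activation: HG2L7.5c1 human HepG2 liver cells with stably integrated DRE-driven firefly reporter; series mostly up to about 70 µM.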 The method, boiled down: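 Luminescence (ONE-Glo) from a dioxin-responsive-element luciferase reporter in HG2L7.5c1 HepG2 cells after 24 hr compound exposure at 37C; viability measured by CellTiter-Fluor fluorescence beforehand.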

Assay [17] in a line: qHTS assay for small molecule agonists of the antioxidant response element (ARE) signaling pathway (AID 743202; active means well fitted activation curve with a large enough effect in the signal ratio in the repeat runs, not every such curve was filed as active; the % refers to the signal ratio; further: potency means the concentration at half of the fitted maximal effect). The method, boiled down: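 HepG2 ARE-bla reporter line, 2,000 cells/well; 5 h preincubation 37 C/5% CO2; compound (DMSO) 16 h 37 C; B/G FRET substrate 2 h RT; fluorescence intensity.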
Assay [18] in a line: qHTS assay to identify small molecule agonists of the farnesoid-X-receptor (FXR) signaling pathway - cell viability counter screen (AID 743218). Further: nearly all actives have a fitted effect of over 45% in size. The procedure, abridged: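 Viability of FXR-bla HEK 293T cells is measured by ATP-based CellTiter-Glo luminescence following 16 h compound treatment at 37 C and a prior 2 h room-temperature beta-lactamase substrate step.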
The target in assay [19] is Bile acid receptor (Homo sapiens) (UniProt Q96RI1). Nature of the assay: qHTS assay to identify small molecule agonists of the farnesoid-X-receptor (FXR) signaling pathway (AID 743220; active means well fitted activation curve with a large enough effect in the signal ratio in the repeat runs, not every such curve was filed as active; the % refers to the signal ratio). The method, boiled down: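 FXR-UAS-bla HEK 293T cells carrying a UAS-driven beta-lactamase reporter were plated for 5 h at 37C/5% CO2, then exposed to DMSO-dissolved Tox21 10K compounds for 16 h at 37C. A LiveBLAzer B/G FRET substrate was loaded for 2 h at room temperature before fluorescence reading.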
Chain of Bile acid receptor (Homo sapiens) (Q96RI1 whole entry, looked up): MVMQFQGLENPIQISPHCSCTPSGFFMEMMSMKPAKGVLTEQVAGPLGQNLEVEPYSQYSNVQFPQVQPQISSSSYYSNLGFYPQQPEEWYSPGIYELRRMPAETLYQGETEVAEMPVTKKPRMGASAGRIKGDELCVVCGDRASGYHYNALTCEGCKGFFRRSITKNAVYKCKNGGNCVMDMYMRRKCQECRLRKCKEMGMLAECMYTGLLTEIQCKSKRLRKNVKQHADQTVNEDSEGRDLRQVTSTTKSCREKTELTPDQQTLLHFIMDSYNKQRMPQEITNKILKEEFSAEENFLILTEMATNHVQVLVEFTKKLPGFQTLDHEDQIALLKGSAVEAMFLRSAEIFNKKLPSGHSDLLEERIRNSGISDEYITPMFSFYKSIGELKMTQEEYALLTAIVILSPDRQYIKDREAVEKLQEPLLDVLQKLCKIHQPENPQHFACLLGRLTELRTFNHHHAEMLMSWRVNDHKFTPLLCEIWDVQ

Chain of Peroxisome proliferator-activated receptor delta (Homo sapiens) (Q03181 whole entry, looked up): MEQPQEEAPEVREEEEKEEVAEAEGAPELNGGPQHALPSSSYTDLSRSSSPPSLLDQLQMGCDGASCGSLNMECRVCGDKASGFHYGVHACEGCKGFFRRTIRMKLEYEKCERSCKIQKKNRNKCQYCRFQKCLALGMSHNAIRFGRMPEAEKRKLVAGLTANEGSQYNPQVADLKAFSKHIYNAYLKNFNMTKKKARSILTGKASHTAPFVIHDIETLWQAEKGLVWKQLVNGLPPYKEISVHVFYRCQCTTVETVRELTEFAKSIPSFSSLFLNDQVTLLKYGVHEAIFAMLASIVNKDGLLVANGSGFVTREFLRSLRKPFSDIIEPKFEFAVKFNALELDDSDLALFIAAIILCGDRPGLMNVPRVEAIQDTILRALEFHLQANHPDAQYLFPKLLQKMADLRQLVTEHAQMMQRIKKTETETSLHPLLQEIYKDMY
Chain of Peroxisome proliferator-activated receptor gamma (Homo sapiens) (P37231 whole entry, looked up): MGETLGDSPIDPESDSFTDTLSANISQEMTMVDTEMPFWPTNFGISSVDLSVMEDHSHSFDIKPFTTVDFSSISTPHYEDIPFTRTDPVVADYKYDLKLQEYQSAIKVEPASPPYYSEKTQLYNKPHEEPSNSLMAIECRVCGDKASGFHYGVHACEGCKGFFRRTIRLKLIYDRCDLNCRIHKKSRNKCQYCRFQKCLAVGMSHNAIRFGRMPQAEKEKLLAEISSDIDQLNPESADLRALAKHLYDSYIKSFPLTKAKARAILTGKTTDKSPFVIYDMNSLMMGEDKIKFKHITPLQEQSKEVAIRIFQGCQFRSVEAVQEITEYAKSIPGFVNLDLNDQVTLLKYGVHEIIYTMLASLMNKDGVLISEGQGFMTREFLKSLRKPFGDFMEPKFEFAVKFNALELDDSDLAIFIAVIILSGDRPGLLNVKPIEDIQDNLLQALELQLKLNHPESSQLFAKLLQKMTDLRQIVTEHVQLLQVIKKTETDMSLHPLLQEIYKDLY
Chain of Vitamin D3 receptor (Homo sapiens) (P11473 whole entry, looked up): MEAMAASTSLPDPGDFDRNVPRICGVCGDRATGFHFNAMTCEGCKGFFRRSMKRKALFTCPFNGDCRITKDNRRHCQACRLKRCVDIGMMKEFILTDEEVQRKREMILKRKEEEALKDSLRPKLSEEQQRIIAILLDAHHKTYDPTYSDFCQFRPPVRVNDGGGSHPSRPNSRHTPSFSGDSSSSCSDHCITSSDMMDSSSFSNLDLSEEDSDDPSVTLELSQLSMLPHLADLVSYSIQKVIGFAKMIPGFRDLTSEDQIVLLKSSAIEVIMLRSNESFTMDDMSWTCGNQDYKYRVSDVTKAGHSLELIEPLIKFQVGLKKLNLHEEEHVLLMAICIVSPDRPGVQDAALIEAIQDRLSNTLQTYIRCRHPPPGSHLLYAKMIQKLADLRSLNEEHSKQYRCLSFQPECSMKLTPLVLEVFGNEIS
Chain of Aryl hydrocarbon receptor (Homo sapiens) (P35869 whole entry, looked up): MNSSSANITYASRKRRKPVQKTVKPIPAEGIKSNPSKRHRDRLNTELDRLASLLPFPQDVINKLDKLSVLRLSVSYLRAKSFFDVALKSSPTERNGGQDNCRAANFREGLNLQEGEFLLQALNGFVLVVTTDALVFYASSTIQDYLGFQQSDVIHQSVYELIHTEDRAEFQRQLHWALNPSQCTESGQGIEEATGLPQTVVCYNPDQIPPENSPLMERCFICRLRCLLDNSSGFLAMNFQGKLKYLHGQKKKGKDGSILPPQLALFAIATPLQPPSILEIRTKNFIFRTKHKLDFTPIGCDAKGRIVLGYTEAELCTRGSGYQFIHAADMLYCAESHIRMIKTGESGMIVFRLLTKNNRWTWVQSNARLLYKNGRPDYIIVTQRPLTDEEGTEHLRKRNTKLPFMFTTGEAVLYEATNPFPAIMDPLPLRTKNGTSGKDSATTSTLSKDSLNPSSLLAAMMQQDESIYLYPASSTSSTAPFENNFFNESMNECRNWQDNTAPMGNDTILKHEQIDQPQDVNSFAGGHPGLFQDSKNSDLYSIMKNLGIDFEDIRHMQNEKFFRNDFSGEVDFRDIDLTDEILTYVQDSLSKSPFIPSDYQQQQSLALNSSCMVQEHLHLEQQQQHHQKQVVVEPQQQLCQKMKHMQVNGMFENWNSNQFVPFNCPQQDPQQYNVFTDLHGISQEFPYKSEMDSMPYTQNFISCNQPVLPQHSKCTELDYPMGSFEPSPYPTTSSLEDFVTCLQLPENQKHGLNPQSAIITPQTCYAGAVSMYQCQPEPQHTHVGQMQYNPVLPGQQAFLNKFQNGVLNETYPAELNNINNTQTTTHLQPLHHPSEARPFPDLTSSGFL

On to `C1=Cc2cccc3cccc1c23`, for which the Potency entry in assay [1], in [2], in [3], in [4], in assay [5] and in assay [6] was “inactive” in each case. For the same molecule, the Potency entry in assay [7], in assay [8], in assay [9], in assay [10], in assay [11] and in [12] was “inactive” throughout. The Potency entry in assay [13] is “inactive”. In addition, the molecule was called inactive in assay [14] and in [15].
With `CCOCN(C(=O)CCl)c1c(C)cccc1CC`, the Potency result in assay [16], in assay [2], in [3], in [5], in assay [11] and in assay [13] was “inactive” in each case. The Potency in assay [6] is 14.5 µM (active) and 21.7 µM (active); in [9], 41.2 µM (active). Further, the molecule was called inactive in assay [14] and in assay [15].
With `CC(C)(c1cc(Cl)c(O)c(Cl)c1)c1cc(Cl)c(O)c(Cl)c1`, the Potency entry in [1], in assay [16], in assay [2], in [7], in assay [10] and in [11] was “inactive” throughout. Moreover, the Potency entry in [12] and in [13] was “inactive” in each case. In addition, the Potency in assay [5] is 49 µM (active) and 24.5 µM (active); in assay [17], 15.4 µM (active) and 19.3 µM (active). In addition, the outcome in assay [14] and in [15] was inactive.
`C=CCc1ccc2c(c1)OCO2`: the Potency entry in assay [1], in assay [2], in assay [3], in assay [5], in assay [17] and in [6] was “inactive” each time. The Potency entry in assay [7], in assay [8], in assay [9], in [11] and in assay [13] was “inactive” throughout. The molecule was classed as inactive in [14] and in assay [15].
`Nc1ccc(Cl)cc1N`: the Potency entry in assay [1], in [3], in assay [5], in assay [7], in [9] and in assay [11] was “inactive” in each case. The Potency entry in assay [18] and in assay [13] was “inactive” in each case. For the same molecule, the Potency in assay [16] is 11.3 µM (active) and 13.7 µM (active); in assay [6], “inactive and 6.11 µM (active)”.
Regarding `CCOc1cc(C=O)ccc1O`, the Potency result in assay [2], in assay [5], in assay [17], in [6], in assay [7] and in [8] was “inactive” each time. Moreover, the Potency result in assay [9], in assay [10], in assay [11], in assay [12], in [18] and in [13] was “inactive” throughout. Besides, the outcome in assay [14] and in assay [15] was inactive.
As to `Oc1c(Cl)c(Cl)c(Cl)c(Cl)c1Cl`, the Potency entry in assay [1], in [2], in assay [7], in [8], in [9] and in assay [13] was “inactive” throughout. Besides, the Potency in [16] is 3.37 µM (active); in [4], 3.4 µM (active). Moreover, the molecule was called inactive in assay [19], in assay [14] and in assay [15].
As to `Nc1ccc(-c2ccccc2)cc1`, the Potency result in assay [1], in [2], in assay [5], in [6], in [7] and in assay [8] was “inactive” throughout. The Potency entry in assay [9], in [10], in [11], in [12], in [18] and in [13] was “inactive” each time. Further, the Potency in [16] is 9.69 µM (active); in [17] it was “inactive and 27.3 µM (active)”. For the same molecule, the molecule was called inactive in assay [14] and in assay [15].
As to `c1ccc(NNc2ccccc2)cc1`, the Potency entry in [2], in assay [5], in [17], in assay [6], in [7] and in [8] was “inactive” each time. For the same molecule, the Potency entry in assay [9], in [10], in assay [11], in assay [12], in assay [18] and in assay [13] was “inactive” in each case. Besides, the result in assay [14] and in [15] was inactive.
In the case of `N#CCCCl`, the Potency result in assay [2], in assay [5], in assay [17], in [6], in assay [7] and in assay [8] was “inactive” in each case. In addition, the Potency entry in assay [9], in assay [11], in [18] and in assay [13] was “inactive” in each case. In addition, the call in assay [14] and in [15] was inactive.
With `CCOC(=S)S`, the Potency result in [16], in assay [2], in assay [5], in assay [17], in assay [6] and in assay [18] was “inactive” each time. Moreover, in assay [13], the Potency entry was “inactive”. Besides, the values for the Potency in [7], in assay [8] and in [11] were 17.4 µM (active), 2.24 µM (active) and 29.3 µM (active), respectively.
For `CCC(C)c1ccc(O)cc1` (centres undefined), the Potency result in assay [2], in assay [5], in [17], in assay [6], in assay [7] and in [8] was “inactive” throughout. Also, the Potency entry in assay [9], in [11] and in assay [13] was “inactive” each time.
Turning to `Cc1cc(C)cc(C)c1`, the Potency result in assay [2], in assay [5], in assay [17], in assay [6], in assay [7] and in assay [8] was “inactive” in each case. Besides, the Potency result in [9], in assay [11] and in assay [13] was “inactive” each time. For the same molecule, the call in assay [14] and in [15] was inactive.
In the case of `O=C(CCl)c1ccccc1`, the Potency entry in [1] was “inactive and 61.1 µM (active)”; in assay [7] it was “inactive and 24.5 µM (active)”. The Potency result in assay [16], in assay [2], in assay [5], in assay [6], in assay [9] and in assay [10] was “inactive” throughout. Moreover, the Potency result in assay [11], in assay [12], in [18] and in assay [13] was “inactive” throughout. Besides, the molecule was called inactive in assay [14] and in [15].
With `C=CC(=O)OCCO`, the Potency entry in [2], in assay [5], in assay [6], in assay [7], in [8] and in assay [9] was “inactive” in each case. The Potency entry in [10], in assay [11], in assay [12], in assay [18] and in [13] was “inactive” throughout. The call in assay [14] and in assay [15] was inactive.
